From PubChem BioAssay (NCATS)
Values joined by “and” are separate entries in the source; they are usually repeats but may differ in a detail not shown here. Equal values may be shown once. Inconclusive results are not listed. Active and inactive are the calls of the source. Calls follow the shape of the dose curve; as a rule, active = well fitted inhibition curve with a large enough effect; inconclusive = small, poorly fitted or top-dose-only effect; inactive = flat fitted curve, though single readings scatter.

Experiments:
[1] = tested on: TAB165; assay: qHTS profiling for inhibitors of Plasmodium falciparum proliferation (AID 504749); also: potency is read from the fitted curve at half-maximal effect; conditions: P. falciparum in erythrocytes, SYBR Green DNA, 72 h; series mostly up to 28.7 µM
Method in brief: (§1)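 P. falciparum-infected erythrocytes (0.3% parasitemia, 2.5% hematocrit) incubated with compound 72 h at 37 C, 5% CO2. Parasite DNA detected by SYBR Green after lysis, overnight at room temperature; normalised to 0.29 uM artemisinin and DMSO.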

[2] = tested on: W2; assay: as above; conditions: P. falciparum in erythrocytes, SYBR Green DNA, 72 h; series mostly up to 28.7 µM
Method in brief: as §1

[3] = tested on: CRL-7250; assay: Cytotoxic Profiling of Annotated Libraries Using Quantitative High-Throughput Screening (AID 1296008); conditions: Five cell lines viability, CellTiter-Glo ATP luminescence, 48-72 h; max response: active compounds read low; also: potency is read from the fitted curve at half-maximal effect; as to max response: % is scaled to controls: 0 for no effect and ±100 for the full control effect
Method in brief: (§2)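 Cells exposed to compounds for 48 or 72 hr at 37 degrees Celsius. Viability read as ATP-coupled luminescence with CellTiter-Glo after 10 min at room temperature.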

[4] = tested on: HaCat; assay: as above; conditions: Five cell lines viability, CellTiter-Glo ATP luminescence, 48-72 h; max response: active compounds read low
Method in brief: as §2

[5] = tested on: KB-3-1; assay: as above; conditions: Five cell lines viability, CellTiter-Glo ATP luminescence, 48-72 h; max response: active compounds read low
Method in brief: as §2

[6] = tested on: NIH3T3; assay: as above; conditions: Five cell lines viability, CellTiter-Glo ATP luminescence, 48-72 h; max response: active compounds read low
Method in brief: as §2

[7] = tested on: HACAT; assay: qHTS assay to identify novel small-molecules to repurpose for Merkel cell carcinoma treatment (AID 1296009); conditions: MCC and control cell lines, CellTiter-Glo viability, 72 h; at 44.8 µM (top of the series) unless noted
Method in brief: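 Cells were treated for 72 hr at 37 degree celsius with compounds in 8- or 11-point dose response. Viability was read by CellTiter-Glo luminescence, normalized to no-cell (cytotoxicity) and DMSO controls.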

[8] = tested on: HEK293; assay: Cytotoxic Profiling of Annotated Libraries Using Quantitative High-Throughput Screening (AID 1296008); conditions: Five cell lines viability, CellTiter-Glo ATP luminescence, 48-72 h; max response: active compounds read low; also: potency is read from the fitted curve at half-maximal effect; as to max response: % is scaled to controls: 0 for no effect and ±100 for the full control effect
Method in brief: as §2

[9] = tested on: TAB113; assay: qHTS profiling for inhibitors of Plasmodium falciparum proliferation (AID 504749); also: potency is read from the fitted curve at half-maximal effect; conditions: P. falciparum in erythrocytes, SYBR Green DNA, 72 h; series mostly up to 28.7 µM
Method in brief: as §1
Also: nearly all actives have a fitted effect of over 60% in size.

Cc1cc(CC(=O)O)c(C)n1-c1ccc(Cl)cc1
active: Potency [1] 14.1 µM | Potency [2] 8.49 µM
inactive: outcome [3] | outcome [4] | max response [5] -2.45% | outcome [6] | outcome [7]

C[C@@]12C(=O)OC(=O)[C@]1(C)C1CCC2O1
active: Potency [3] 2.99 µM | Potency [8] 7.5 µM | Potency [6] 9.44 µM

CC(C)n1c(/C=C/[C@@H](O)C[C@@H](O)CC(=O)O)c(-c2ccc(F)cc2)c2ccccc21
active: Potency [3] 1.5 µM | Potency [8] 16.8 µM | Potency [6] 11.9 µM

O=C(CCCN1CC=C(n2c(=O)[nH]c3ccccc32)CC1)c1ccc(F)cc1
inactive: max response [3] -30.7% | max response [4] -9.03% and -18.9% | max response [5] 3.95% and 1.87% | max response [6] -10.6%

CC1CCc2c(N3CCC(O)CC3)c(F)cc3c(=O)c(C(=O)O)cn1c23 (stereo unspecified)
inactive: max response [3] -8.92% | max response [4] -5.2% | max response [5] 15% | max response [6] -20%

CC[N+](C)(CC)CCOC(=O)C(O)(c1ccccc1)C1CCCCC1 (stereo unspecified)
inactive: Potency [9] | Potency [1] | max response [3] -11.2% | outcome [4] | max response [5] 5.15% | max response [6] -5.74% | outcome [7]

CCCN(CCc1cccs1)[C@H]1CCc2c(O)cccc2C1
active: Potency [9] 4.47 µM | Potency [1] 4.47 µM | Potency [2] 1.35 µM
inactive: max response [3] -5.8% | outcome [4] | max response [5] 5.8% | outcome [6] | outcome [7]

CC(=O)O[C@]1(C(C)=O)CC[C@H]2[C@@H]3C=C(C)C4=CC(=O)CC[C@]4(C)[C@H]3CC[C@@]21C
inactive: max response [3] -4.16% | max response [4] -4.96% | max response [5] 11.8% | max response [6] 0.169%

O=C(Nc1ccccc1)OCC(CN1CCCCC1)OC(=O)Nc1ccccc1 (stereo unspecified)
inactive: max response [3] -24% | outcome [4] | max response [5] -1.56% | max response [6] -10.2% | outcome [7]

CC(=O)N[C@@H](CCC(=O)O)C(=O)O
inactive: Potency [9] | Potency [1] | Potency [2] | max response [3] 2.81% | max response [8] -7.38% | outcome [6]

CCCCCN=C(N)N/N=C/c1c[nH]c2ccc(OC)cc12
active: Potency [9] 10 µM | Potency [1] 3.55 µM | Potency [2] 1.51 µM | Potency [3] 18.8 µM | Potency [8] 8.41 µM

NC(N)=NN=C(/C=C/c1ccc([N+](=O)[O-])o1)/C=C/c1ccc([N+](=O)[O-])o1
active: Potency [1] 7.94 µM | Potency [2] 2.39 µM | Potency [3] 5.96 µM | Potency [8] 4.73 µM | Potency [6] 6.68 µM
